The supplement of paper PMC11732987, “Enantioselective OTUD7B fragment discovery through chemoproteomics screening and high-throughput optimisation” (Communications Chemistry, 2025)

What was measured:
Experiment in all cases: log2 ratio of Biotin-Ahx-Ub-VS probe labelling (fragment/DMSO); higher = less target engagement (more negative = stronger competition), active = hit call of the paper (q ≤ 0.05, log2 ratio ≤ -1)
Conditions in all cases: compound concentration: 200 uM; treatment time: 3 h
USP34 = USP34 (UniProt Q70CQ2)
Sequence of USP34 (Q70CQ2 whole entry, the tested form may be a part): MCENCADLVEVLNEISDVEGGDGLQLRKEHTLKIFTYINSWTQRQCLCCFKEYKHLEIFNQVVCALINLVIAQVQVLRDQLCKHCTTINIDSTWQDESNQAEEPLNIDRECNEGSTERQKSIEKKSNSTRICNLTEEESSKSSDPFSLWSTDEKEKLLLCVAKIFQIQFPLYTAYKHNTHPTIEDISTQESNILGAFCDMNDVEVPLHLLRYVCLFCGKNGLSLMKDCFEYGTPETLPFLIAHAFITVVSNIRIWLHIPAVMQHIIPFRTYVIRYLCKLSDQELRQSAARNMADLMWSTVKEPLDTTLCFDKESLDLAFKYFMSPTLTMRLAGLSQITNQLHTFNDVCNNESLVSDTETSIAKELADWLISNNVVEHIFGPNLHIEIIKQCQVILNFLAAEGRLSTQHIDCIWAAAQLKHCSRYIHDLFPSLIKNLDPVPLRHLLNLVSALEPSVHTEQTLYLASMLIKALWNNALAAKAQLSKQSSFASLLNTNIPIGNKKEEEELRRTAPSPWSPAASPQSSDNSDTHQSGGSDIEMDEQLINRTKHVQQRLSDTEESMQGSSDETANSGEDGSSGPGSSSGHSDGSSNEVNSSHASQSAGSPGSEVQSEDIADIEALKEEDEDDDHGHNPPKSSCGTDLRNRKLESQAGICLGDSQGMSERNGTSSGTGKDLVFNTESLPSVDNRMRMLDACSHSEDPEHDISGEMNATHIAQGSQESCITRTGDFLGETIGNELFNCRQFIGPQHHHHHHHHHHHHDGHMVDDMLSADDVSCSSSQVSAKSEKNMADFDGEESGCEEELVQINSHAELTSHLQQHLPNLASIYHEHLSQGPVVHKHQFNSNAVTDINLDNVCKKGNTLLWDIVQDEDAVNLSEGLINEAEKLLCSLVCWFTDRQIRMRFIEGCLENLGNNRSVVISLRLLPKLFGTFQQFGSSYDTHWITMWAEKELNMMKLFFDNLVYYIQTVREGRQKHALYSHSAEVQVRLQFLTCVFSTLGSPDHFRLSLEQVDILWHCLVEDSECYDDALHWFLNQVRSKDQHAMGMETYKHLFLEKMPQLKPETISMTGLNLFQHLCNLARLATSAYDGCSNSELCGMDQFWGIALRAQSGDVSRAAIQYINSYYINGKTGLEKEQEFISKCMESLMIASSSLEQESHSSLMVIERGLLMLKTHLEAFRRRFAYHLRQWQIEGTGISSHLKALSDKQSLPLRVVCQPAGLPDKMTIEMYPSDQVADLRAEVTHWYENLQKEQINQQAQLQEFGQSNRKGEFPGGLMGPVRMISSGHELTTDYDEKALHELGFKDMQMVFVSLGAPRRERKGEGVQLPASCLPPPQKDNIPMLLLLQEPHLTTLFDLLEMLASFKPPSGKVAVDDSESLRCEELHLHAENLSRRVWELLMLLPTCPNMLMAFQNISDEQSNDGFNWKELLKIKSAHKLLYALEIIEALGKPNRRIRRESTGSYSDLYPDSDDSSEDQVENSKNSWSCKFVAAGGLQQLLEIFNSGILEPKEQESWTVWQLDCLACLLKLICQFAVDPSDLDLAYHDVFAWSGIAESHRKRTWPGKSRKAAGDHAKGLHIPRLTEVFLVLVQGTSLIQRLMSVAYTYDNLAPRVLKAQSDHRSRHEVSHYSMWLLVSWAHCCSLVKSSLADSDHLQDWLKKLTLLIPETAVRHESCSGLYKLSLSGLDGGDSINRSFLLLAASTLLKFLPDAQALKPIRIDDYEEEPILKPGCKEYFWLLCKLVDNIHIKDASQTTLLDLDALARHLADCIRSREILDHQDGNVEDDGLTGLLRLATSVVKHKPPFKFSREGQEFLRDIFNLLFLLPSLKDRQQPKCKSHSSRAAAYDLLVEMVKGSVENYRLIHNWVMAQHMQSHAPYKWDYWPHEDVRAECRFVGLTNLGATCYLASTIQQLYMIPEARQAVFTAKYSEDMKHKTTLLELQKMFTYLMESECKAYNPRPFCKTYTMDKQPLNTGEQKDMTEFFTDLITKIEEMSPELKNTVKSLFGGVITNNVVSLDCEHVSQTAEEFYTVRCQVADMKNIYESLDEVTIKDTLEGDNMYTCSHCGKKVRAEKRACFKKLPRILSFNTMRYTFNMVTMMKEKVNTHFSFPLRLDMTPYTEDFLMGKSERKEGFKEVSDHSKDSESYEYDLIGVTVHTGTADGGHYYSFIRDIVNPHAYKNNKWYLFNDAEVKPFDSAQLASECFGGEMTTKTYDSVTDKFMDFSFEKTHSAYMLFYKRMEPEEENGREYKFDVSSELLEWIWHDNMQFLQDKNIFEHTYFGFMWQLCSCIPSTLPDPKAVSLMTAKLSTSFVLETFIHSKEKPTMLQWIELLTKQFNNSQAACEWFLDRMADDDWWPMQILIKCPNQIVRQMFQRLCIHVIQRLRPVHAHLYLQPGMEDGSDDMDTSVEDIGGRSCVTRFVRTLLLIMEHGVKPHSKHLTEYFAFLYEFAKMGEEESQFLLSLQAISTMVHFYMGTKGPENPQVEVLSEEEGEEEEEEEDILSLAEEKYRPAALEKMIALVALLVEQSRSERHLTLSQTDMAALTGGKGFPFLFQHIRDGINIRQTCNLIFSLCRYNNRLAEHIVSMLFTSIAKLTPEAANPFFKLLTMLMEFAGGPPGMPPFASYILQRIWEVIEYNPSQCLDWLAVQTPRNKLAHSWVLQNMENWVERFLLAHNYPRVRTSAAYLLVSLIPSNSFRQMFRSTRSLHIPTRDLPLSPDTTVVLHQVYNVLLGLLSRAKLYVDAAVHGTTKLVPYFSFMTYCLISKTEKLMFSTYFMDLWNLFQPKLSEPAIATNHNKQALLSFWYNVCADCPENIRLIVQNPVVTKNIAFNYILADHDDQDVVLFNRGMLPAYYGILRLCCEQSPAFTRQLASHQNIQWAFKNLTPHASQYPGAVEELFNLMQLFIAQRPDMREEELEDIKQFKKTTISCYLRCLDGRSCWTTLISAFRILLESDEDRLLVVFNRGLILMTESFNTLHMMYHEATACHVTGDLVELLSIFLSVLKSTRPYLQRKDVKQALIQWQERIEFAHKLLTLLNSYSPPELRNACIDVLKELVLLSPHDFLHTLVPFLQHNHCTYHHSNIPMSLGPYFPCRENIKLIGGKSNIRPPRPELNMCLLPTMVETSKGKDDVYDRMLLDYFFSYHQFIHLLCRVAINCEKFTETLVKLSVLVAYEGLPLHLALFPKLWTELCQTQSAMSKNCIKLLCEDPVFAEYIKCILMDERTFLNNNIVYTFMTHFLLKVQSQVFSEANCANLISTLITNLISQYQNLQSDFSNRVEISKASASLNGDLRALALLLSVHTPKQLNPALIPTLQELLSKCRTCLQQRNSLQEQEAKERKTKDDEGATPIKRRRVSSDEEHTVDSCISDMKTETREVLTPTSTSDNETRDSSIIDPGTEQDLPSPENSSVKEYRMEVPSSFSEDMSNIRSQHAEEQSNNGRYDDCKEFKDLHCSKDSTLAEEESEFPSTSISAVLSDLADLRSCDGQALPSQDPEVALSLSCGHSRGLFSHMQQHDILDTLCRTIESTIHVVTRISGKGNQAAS
Procedure, shortened: (§1)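 Average log2 ratios of fragment over vehicle were obtained by unpaired t-test from global-median-normalised Spectronaut label-free quantities. Proteins with ≥2 unique peptides were included. HEK293T lysate (495 µg per sample) was treated in triplicate with fragment at 200 µM or vehicle for 3 h, then with Biotin-Ahx-Ub-VS at 0.5 µM final for 1 h, and labelled DUBs were NeutrAvidin-enriched and run by diaPASEF LC-MS/MS.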

USP36 = target: T1, USP36 (UniProt Q9P275)
T1 sequence (whole entry): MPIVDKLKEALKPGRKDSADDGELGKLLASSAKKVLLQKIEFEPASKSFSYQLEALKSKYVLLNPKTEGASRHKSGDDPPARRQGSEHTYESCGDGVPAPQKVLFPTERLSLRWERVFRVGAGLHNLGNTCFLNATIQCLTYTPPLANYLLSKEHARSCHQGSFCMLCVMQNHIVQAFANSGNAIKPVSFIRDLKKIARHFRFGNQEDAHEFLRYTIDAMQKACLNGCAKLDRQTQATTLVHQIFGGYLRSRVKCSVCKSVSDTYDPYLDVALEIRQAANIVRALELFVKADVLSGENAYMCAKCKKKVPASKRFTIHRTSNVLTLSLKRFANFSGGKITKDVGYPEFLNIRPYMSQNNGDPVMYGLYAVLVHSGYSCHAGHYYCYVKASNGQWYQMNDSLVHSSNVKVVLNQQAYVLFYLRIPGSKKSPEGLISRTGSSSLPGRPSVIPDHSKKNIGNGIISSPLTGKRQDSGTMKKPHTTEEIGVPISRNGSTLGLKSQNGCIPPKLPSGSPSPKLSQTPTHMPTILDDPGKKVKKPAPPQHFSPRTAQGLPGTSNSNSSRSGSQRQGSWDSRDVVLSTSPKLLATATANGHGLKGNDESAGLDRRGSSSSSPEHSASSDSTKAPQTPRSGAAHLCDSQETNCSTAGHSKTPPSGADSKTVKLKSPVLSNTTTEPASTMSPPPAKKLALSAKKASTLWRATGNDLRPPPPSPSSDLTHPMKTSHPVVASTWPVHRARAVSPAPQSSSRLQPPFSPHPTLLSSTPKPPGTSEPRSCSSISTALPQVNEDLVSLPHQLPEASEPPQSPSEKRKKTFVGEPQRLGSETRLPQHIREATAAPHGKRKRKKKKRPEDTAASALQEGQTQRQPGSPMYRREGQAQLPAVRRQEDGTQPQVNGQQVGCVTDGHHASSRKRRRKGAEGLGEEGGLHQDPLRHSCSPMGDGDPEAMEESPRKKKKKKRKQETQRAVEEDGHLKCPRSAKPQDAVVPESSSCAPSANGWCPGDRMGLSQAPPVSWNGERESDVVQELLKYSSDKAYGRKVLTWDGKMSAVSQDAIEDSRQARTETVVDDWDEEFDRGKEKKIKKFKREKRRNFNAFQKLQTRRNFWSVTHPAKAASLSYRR
Procedure, shortened: as §1

USP38 = target: T2, USP38 (UniProt Q8NB14)
T2 sequence (whole entry): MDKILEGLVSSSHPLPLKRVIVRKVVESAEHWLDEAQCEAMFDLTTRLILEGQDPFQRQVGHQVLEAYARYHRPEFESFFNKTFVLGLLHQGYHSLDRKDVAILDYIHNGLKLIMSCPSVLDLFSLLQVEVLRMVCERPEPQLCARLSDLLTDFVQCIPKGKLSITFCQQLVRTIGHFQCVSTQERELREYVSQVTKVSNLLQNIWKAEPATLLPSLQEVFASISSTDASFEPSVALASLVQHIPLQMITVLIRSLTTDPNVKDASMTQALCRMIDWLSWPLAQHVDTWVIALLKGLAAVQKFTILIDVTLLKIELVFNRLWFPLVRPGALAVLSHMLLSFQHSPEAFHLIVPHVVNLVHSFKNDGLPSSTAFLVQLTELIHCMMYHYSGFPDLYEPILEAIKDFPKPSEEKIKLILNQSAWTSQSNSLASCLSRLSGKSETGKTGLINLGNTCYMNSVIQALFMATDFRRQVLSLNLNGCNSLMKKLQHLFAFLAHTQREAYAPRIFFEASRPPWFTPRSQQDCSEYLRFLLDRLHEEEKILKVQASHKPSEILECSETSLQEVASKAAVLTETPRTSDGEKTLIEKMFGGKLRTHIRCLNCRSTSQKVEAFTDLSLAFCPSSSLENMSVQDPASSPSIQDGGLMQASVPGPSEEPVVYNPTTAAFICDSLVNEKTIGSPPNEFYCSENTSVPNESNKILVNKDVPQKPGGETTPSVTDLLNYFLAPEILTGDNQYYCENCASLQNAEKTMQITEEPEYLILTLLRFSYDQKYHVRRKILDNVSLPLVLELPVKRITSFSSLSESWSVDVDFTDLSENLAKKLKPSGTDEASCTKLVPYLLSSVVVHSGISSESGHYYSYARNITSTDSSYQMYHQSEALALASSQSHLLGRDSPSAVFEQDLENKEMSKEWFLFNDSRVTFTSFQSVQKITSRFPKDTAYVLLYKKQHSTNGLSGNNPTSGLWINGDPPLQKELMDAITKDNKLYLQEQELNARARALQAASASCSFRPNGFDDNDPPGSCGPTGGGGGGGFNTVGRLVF
Procedure, shortened: as §1

USP39 = target: T3, USP39 (UniProt Q53GS9)
T3 sequence (whole entry): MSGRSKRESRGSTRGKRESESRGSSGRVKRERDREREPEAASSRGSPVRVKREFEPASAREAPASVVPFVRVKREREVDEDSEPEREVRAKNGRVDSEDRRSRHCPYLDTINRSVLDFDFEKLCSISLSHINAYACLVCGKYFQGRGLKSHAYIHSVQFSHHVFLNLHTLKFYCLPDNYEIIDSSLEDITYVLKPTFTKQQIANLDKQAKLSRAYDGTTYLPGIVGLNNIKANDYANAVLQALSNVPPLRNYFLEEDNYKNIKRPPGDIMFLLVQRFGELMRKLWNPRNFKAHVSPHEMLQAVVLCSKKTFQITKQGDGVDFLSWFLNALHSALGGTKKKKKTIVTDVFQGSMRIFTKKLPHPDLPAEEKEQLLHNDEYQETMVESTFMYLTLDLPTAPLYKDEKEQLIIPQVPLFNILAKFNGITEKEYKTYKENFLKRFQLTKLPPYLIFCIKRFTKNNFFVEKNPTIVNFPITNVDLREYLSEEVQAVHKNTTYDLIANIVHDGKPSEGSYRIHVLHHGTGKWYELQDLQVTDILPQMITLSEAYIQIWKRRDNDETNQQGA
Procedure, shortened: as §1

USP4 = target: T4, USP4 (UniProt Q13107)
T4 sequence (whole entry): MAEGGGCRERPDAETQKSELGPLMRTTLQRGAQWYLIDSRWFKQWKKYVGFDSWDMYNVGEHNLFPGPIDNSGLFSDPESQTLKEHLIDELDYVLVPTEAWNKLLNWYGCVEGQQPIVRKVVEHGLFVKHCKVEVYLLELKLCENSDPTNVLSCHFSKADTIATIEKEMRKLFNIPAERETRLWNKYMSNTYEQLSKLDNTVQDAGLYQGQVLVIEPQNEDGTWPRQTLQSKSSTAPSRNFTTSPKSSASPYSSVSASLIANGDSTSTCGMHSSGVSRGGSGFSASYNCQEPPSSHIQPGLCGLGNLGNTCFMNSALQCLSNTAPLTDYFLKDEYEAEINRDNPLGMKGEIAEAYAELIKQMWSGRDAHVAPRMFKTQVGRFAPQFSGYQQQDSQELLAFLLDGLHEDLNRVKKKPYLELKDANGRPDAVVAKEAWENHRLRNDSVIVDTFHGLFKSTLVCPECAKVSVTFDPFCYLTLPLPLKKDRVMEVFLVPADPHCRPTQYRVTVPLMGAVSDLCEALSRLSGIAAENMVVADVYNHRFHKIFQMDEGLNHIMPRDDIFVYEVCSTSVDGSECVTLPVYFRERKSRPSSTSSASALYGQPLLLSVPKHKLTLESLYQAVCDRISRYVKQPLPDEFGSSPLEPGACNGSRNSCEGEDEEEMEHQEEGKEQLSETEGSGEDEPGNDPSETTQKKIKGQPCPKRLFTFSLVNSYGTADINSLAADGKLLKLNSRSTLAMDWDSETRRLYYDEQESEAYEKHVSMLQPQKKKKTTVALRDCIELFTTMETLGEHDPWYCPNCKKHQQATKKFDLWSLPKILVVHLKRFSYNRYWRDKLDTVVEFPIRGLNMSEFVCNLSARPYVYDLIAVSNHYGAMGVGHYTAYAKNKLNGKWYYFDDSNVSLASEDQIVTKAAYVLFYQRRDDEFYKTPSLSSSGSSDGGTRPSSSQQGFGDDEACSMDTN
Procedure, shortened: as §1

Measured: log2 ratio of Biotin-Ahx-Ub-VS probe labelling

N#Cc1ccc(Cl)cc1NC(=O)CCl
inactive: USP34 -0.22 | USP36 0.137 | USP38 -0.0529 | USP39 -0.0922 | USP4 -0.0565
